According to PubChem BioAssay AID1347416 (National Center for Advancing Translational Sciences (NCATS), 2020):
About 1,600 (39%) of roughly 4,100 compounds were called active. Roughly 25% stayed inconclusive and do not appear here. The call rests on the fitted dose curve; in most records, active means well fitted inhibition curve with a large enough effect; inconclusive means small, poorly fitted or top-dose-only effect; inactive means no such curve, though single readings can be large or run the other way. The list shows a part of the results.

Experiment: qHTS Validation assay for Inhibitors of Plasmodium falciparum Dd2 growth in vitro; further: nearly all actives have a fitted effect of over 70% in size
Conditions: P. falciparum Dd2 in RBCs, SYBR Green growth, 72 h; series mostly up to 28.7 µM
From the text: Malaria, a parasitic disease spread to humans through the bite of a Plasmodium infected Anopheles mosquito, continues to be a global health burden affecting millions of people, with an estimated 228 million cases and 405,000 deaths in 2018. Concerns about safety and limitations of current antimalarial treatments strongly emphasize the need to develop new therapeutic options. The scarce number of chemotypes and validated drug targets with efficacy against the liver stage, have hindered development of new antimalarials. To address this, a chemoprophylactic drug discovery effort was conducted through a combined phenotypic high-throughput asexual blood stage and liver stage screen, providing a robust foundation to identify liver-stage active lead chemotypes. Compounds were initially screened against Plasmodium falciparum Dd2 strain parasites using a in vitro SYBRGreen-1 based 72 hr proliferation assay to identify novel chemotypes to advance to liver stage assays. NIH/NCATS Early Translation Branch Assay Submitter (PI): Anton Simeonov Ph.D.
[…] Assay Protocol: PROTOCOL TABLE (as described by Inglese et al., 2007) SEQUENCE No. (e.g., 1, 2, 3, etc.); PARAMETER (e.g., Cells, Incubation, Reagent, etc.); VALUE; DESCRIPTION SEQUENCE, Parameter, Description 1; Reagent; 3 uL complete malaria growth medium, 1536 TC treated Black clear bottom plate 2; Controls; 23 nL positive control artesunate (300 nM final) to column 1; Neutral control DMSO to columns 2-4 3; Compound; 23 nL of compounds in dose response concentration (29 uM to 0.5 nM final) 4; Reagent; 5 uL malaria infected red blood cells (2.5% hematocrit final, 0.3% parasitemia 5; Time; 72 hours at 37C (5% O2, 5% CO2, 90% N2; 95% Rh) 6; Reagent; 2 uL lysis buffer/SYBRGreen-1, 25 sec shake immediately following dispense 7; Time; ~16 hours at 37C (5% O2, 5% CO2, 90% N2; 95% Rh) 8; Detector; EnVision (PerkinElmer) bottom read at 485/14nm excitation and 535/25 nm emission NOTES (numbers refer to sequence above): 1; Complete Malaria Growth Media: 1X RPMI-1640 w/L-glutamine, 5.5g/L Albumax II, 367 uM Hypoxanthine, 25 mM HEPES, 0.25% Sodium Bicarbonate, 35 uM Gentamicin sulfate 2; Controls were added using the Kalypsis Pintool (Wako USA) equipped with 1536 pinhead 3; Compounds were added in a 7-point, titration with a high final concentration of 29 uM by Pintool from seven inter-plate titrations of library plates and two DMSO control plates at the beginning and end (see Yasgar et al., 2008). 4; Red blood cells infected with Plasmodium falciparum Dd2 parasites were used. 6; Lysis buffer: 20 mM Tris-HCl, 10 mM EDTA, 0.16% Saponin, 1.6% Triton-X, 10X SYBR Green. REFERENCE: Inglese J, Shamu CE, Guy RK. 2007. Reporting data from high-throughput screening of small-molecule libraries. Nat Chem Biol. doi:10.1038/nchembio0807-438 Yasgar A, Shinn P, Jadhav A, Auld D, Michael S, Zheng W, Austin CP, Inglese J, Simeonov A. 2008. Compound Management for Quantitative High-Throughput Screening. J Lab Autom 13:79-89. doi:10.1016/j.jala.2007.12.004
Potency means the concentration at half of the fitted maximal effect.

Potency, active:
CCOC(=O)COn1c(-n2nc(C)cc2C)nc2ccccc2c1=O 9.44 µM
CCN(CC)CC(O)COc1ccccc1C(=O)CCc1ccccc1 (stereo unspecified) 1.5 µM
c1ccc(Nc2cc3c(cn2)CN(Cc2ccc4[nH]ccc4c2)CCN3)cc1 1.37 µM
CC(C)CCN1CCC(N2CCN(S(=O)(=O)c3ccc4c(c3)CCCC4)CC2)C1=O (stereo unspecified) 9.44 µM
COc1ccc(CC(=O)NCc2ccccn2)cc1OC 7.5 µM
CCc1ccc2c(c1)cc(CN(C(=S)Nc1cccc(C)c1)C1CC1)c1nnnn12 3.35 µM
O=C(Nc1ccc2c(N3CCOCC3)ncnc2c1)c1ccc(Br)o1 2.66 µM
Cc1ccc(CN2CCc3nc(C4CC4)nc(-c4ccc(O)cc4)c3CC2)cc1 4.73 µM
CC(=O)c1sc2c(c1C)c(=O)n(-c1ccc(Cl)cc1)c(=O)n2Cc1cc(=O)n2cc(Cl)ccc2n1 7.5 µM
O=S(=O)(Nc1cc2nc3ccccc3nc2n1Cc1ccccc1)c1ccc(Cl)cc1 1.19 µM
Fc1cccc(CN2CCC(N3CC(OCC4CC4)C34CCCCC4)CC2)c1 (stereo unspecified) 4.22 µM
CCCc1cc(=O)oc2cc(C)cc(OC(C)C(=O)NCC(O)c3ccccc3)c12 (stereo unspecified) 0.842 µM
CCc1nc2c(c(-c3ccc(O)cc3)n1)CCN(Cc1ccccc1C(F)(F)F)CC2 2.99 µM
COc1cccc(NC(=O)CN(C)C(=O)c2ccc(-c3cccc(C(F)(F)F)c3)o2)c1 0.596 µM
Oc1ccc(CN2CC(CNc3ccccc3)C3(C2)CN(c2ccccc2)C3)cc1 (stereo unspecified) 0.611 µM
CC1=C[C@@H](CNCc2cccnc2)[C@H](C(C)C)C[C@H]1Cc1nnc(-c2ccc(N(C)C)cc2)o1 5.31 µM
CC1=C[C@@H](CNCc2cccnc2)[C@H](C(C)C)C[C@H]1Cc1nnc(-c2ccc([N+](=O)[O-])cc2)o1 5.31 µM
CCOc1ccc(NC(=O)CN2C(=O)NC(C)(c3ccc(OC(F)F)cc3)C2=O)cc1 (stereo unspecified) 9.44 µM
CCOC(=O)c1ccc(NC2=CC(c3ccc(F)cc3)N(c3ccc(C(=O)OCC)cc3)C2=O)cc1 (stereo unspecified) 8.41 µM
COc1cc2nc(NCc3ccc(C)cc3)n3nc(-c4ccccc4)nc3c2cc1OC 0.266 µM
Cc1ccc(NC(=O)c2ccc(NCCCN3CCC(C)CC3)c([N+](=O)[O-])c2)cc1F 6.68 µM
N#Cc1cc(C#N)c(N2CCN(c3cccc(Cl)n3)CC2)nc1N 3.35 µM
CCc1ccc(S(=O)(=O)c2nnn3c2nc(Nc2ccc(F)cc2)c2cc(Cl)ccc23)cc1 2.11 µM
CCOC(=O)c1c(CNc2ccncc2)n(C)c2cc(Br)c(O)cc12 2.66 µM
COc1ccc(C2c3ccc(O)cc3Oc3ncn4nc(-c5ccncc5)nc4c32)cc1OC (stereo unspecified) 15 µM
CC1CCCN(Cc2c(O)ccc3c(=O)c(-c4ccc(Cl)cc4)coc23)C1 (stereo unspecified) 1.88 µM
Cc1ccc(-c2nnc(Nc3ccc(OCC(N)=O)cc3)c3ccccc23)cc1S(=O)(=O)NCC1CCCO1 (stereo unspecified) 4.73 µM
CCOC(=O)c1c(CSC(=N)N)n(-c2ccc(C)cc2)c2cc(Br)c(OC(C)=O)cc12 5.96 µM
COc1cccc(NC(=O)N[C@H]2C[C@@H](c3nc(C)no3)N(C)C2)c1 17.2 µM
O=c1c2ccccc2c(C=Nc2cccc(S(=O)(=O)NC3=NCCCCC3)c2)c(O)n1Cc1ccccc1 13.3 µM
CCC(C)c1ccc(N(C(=O)c2ccco2)C(C(=O)NC2CCCC2)c2cccnc2)cc1 (stereo unspecified) 6.68 µM
Cc1ncsc1CN1CCCN(Cc2ccncc2)C(c2ccccc2)CC(=O)NCC1 (stereo unspecified) 8.41 µM
Cc1cc(C(=O)CN2C(=O)NC(C)(c3cccc(Br)c3)C2=O)c(C)n1Cc1ccco1 (stereo unspecified) 13.3 µM
O=[N+]([O-])c1ccc(N2CCN(C(=S)NC3CCCCC3)CC2)cc1 1.88 µM
COc1ccc(-c2nc3c(c(SCc4ccc(Br)cc4)n2)Cc2c(CO)cnc(C)c2O3)cc1 0.0668 µM
CN(C)CCN1C(=O)c2oc3ccc(Cl)cc3c(=O)c2C1c1cccc(Br)c1 (stereo unspecified) 0.531 µM
O=C1NC2(CCN(Cc3ccc(C(F)(F)F)cc3)CC2)COc2ccccc21 8.41 µM
O=C(c1ccc(C(F)(F)F)cc1)N1CCc2nc(C3CC3)nc(-c3ccc(Cl)cc3)c2CC1 13.3 µM
COc1cc(NC(=O)c2cc([N+](=O)[O-])ccc2NC(=O)CNC2CCCCC2C)cc(OC)c1 (stereo unspecified) 5.96 µM
CC1(c2ccccc2)CC(c2ccccc2)=Nc2nonc2N1 (stereo unspecified) 5.31 µM
COc1cc(/C=C(\C#N)c2nc3ccccc3[nH]2)cc(Cl)c1OCc1ccccc1Cl 5.31 µM
COc1cc(/C=C(\C#N)c2nc3ccccc3[nH]2)ccc1OCc1ccc(F)cc1 5.31 µM
O=C(Nc1cnc2ccccc2c1)c1cccc(-n2cnnn2)c1 2.66 µM
CCN1CCN(Cc2ccc(NC(=O)c3cc(NC(=O)C(=O)c4c[nH]c5ccccc45)cc(OC)c3)cc2C(F)(F)F)CC1 0.668 µM
Cc1ccc2nc(-c3ccc(O)c(O)c3)cn2c1 13.3 µM
COc1ccc(NC(=O)c2ccc(Cl)c(S(=O)(=O)N3CCc4ccccc4C3)c2)cn1 7.5 µM
Cc1ccccc1C(=O)NC(CC(C)C)C(=O)OCC(=O)c1c(N)n(C)c(=O)n(C)c1=O (stereo unspecified) 2.66 µM

Potency, inactive:
Cc1ccccc1CNC(=O)CC1C(=O)NCCN1Cc1c(F)cccc1Cl (stereo unspecified)
O=C(COC(=O)c1ccc(-n2cnnn2)cc1)c1ccc(Br)cc1
O=C1NCCCCCCN(C(=O)C2CCCC2)[C@H]2CCCC[C@@H]12
COc1cc(SC)ccc1C(=O)N[C@H]1CCN2C(=O)N(c3ccc(Cl)cc3)C(=O)[C@@H]2C1
Nc1ncnc2c1ncn2[C@H]1O[C@@H](CNS(=O)(=O)NC(=O)c2cccc(-c3noc(-c4ccccc4F)n3)c2)[C@H](O)[C@@H]1O
O=C(Nc1cccc(C(F)(F)F)c1)C1CCN(S(=O)(=O)c2cccc3nsnc23)CC1
O=C(COC(=O)c1cccc(Br)c1)NCCNC(=O)COC(=O)c1cccc(Br)c1
CC(C)NC(=O)N1Cc2[nH]cnc2C[C@H]1C(=O)NCc1ccc(Cl)cc1
COCc1nncn1C1CCN(C(=O)c2ccc(C)c(C)c2)CC1
Cc1ccc(CNC(=O)N2CCCCCNC(=O)CC2c2ccccc2)cc1 (stereo unspecified)
CCCOc1cccc(C2c3c(oc4ccc(F)cc4c3=O)C(=O)N2Cc2ccc3c(c2)OCO3)c1 (stereo unspecified)
COc1ccc(C(=O)NCc2nc(-c3cccc(C)c3)no2)cc1OC
COc1ccccc1CCNC(=O)c1cccn1-c1nnc(N2CCCCC2)s1
COc1cc(NC(=O)Cn2c(N(C)Cc3ccccc3)nc(C)cc2=O)cc(OC)c1
COc1nc(N=C(N)N)nc2c(C)cccc12
Cc1cc(C)n(CC(=O)N[C@@H]2CN(Cc3cccnc3)C[C@H]2CN(C)C)n1
O=C(CCc1cc2ccccc2[nH]c1=O)N1CCCCC1
O=C1NCCCCCN(C(=O)CC2CCCC2)[C@@H]2C[C@@H](C(=O)N3CCc4ccccc4C3)C[C@H]12
O=c1cc(-c2ccncc2)oc2c(-c3cccc(CO)c3)nccc12
COc1ccc(NC(=O)c2ccc3c(c2)N(C)C2CCCCN2C3=O)cc1 (stereo unspecified)
COc1ccccc1-c1[nH]nc2ncc(-c3c(C)noc3C)nc12
CCc1ccc(OCC(=O)Nc2ccc(-c3nc4ncccc4o3)cc2)cc1
Cc1ccccc1C(=O)N1CCC(c2nn(-c3ccc(Cl)cc3)c(=O)[nH]2)CC1
COc1ccc(-c2cn(CCc3c[nH]c4ccccc34)nn2)cc1
Cc1ccc(-c2nc3ccccc3c(=O)n2O)cc1
O=C(CSc1nccn1-c1cccc(Cl)c1)NO
COc1ccc(C(=O)Nc2ccc(OCc3cc(=O)n4ccccc4n3)cc2)cc1
O=C(NCCc1nc(-c2cccnc2)no1)c1coc2c1C(=O)CCC2
CN(Cc1ccccc1F)C1CCc2ccccc21 (stereo unspecified)
O=C(NC1CCCN(c2cc(-c3ccc(Cl)cc3)[nH]n2)C1)c1ccc(Br)o1 (stereo unspecified)
NNC(=O)CN1C(=O)Nc2ccc(Br)cc2C1c1ccccc1 (stereo unspecified)
Cc1ccc(S(=O)(=O)N2CC3CCCC2C3)cc1 (stereo unspecified)
COc1ccc2nc3oc(C(=O)NCc4cccs4)cc3cc2c1
CCOC(=O)c1c(S(=O)(=O)N2CCC(C(=O)Nc3ccc(F)cc3F)CC2)c(C)n(C)c1C
Cc1ccc(-c2ccc(=O)n(CC(=O)Nc3ccc(C(C)C)cc3)n2)cc1
O=C(CCc1nc2ccccc2s1)N1CCC(c2nc(C3CCOCC3)no2)CC1
Cc1ccccc1C(=O)N1CCC2(CC1)NC(=O)N(c1ccc(F)cc1)N2
Cc1ccc(CN2CCNC(=O)C2CC(=O)N(CC(C)C)CC(C)C)cc1 (stereo unspecified)
CC[C@@]1(O)CCN(C(=O)c2cccc(-c3cccc(OC)c3)c2)C[C@H]1O
CCOc1ccccc1C(=O)N1CCN(C2CCN(C)C2=O)CC1 (stereo unspecified)
CN1c2cc(C(=O)NCc3ccc(F)cc3)ccc2C(=O)N2CCCCCC21 (stereo unspecified)
O=C(Nc1ccccc1F)N1CCCCCC1c1nc(-c2cccnc2)no1 (stereo unspecified)
CC1(C)Cc2nc3sc4c(SCC(=O)O)ncnc4c3cc2CO1
CC(C)c1noc(-c2cccn3c(CNC(=O)COc4ccc(F)cc4)nnc23)n1
